This is a sample that favours compounds with a hit; in the whole collection about 2.8% have one here.
PglD DTNB: PglD (C. jejuni) enzyme inhibition; purified PglD enzyme, DTNB colorimetric CoA detection; inhibition, % at 12.5 µM; 0.098% of 360,000 active; AID 602405; in the data active means inhibition above about 16%, passing the limit was not always enough
dFosB activator: enhances mouse delta FosB homodimer DNA binding. purified delta FosB, TAMRA-CDK5 oligo fluorescence polarization; percent of positive-control signal above neutral wells. activation, % at 25 µM. 0.99% of 340,000 active. AID 493131;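 active means mean activation above about 17%, with every replicate also reaching it, limit read from the data, passing the limit was not always enough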
Target sequence (P13346 whole entry, looked up): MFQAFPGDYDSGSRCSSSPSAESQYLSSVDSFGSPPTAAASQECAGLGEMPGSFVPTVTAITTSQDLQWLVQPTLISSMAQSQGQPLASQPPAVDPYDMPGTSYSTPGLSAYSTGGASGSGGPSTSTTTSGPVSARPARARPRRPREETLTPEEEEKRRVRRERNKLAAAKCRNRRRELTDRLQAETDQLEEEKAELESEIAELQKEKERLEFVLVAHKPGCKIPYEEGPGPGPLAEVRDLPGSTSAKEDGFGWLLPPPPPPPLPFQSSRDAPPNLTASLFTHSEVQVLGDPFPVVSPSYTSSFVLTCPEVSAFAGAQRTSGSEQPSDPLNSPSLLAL
CDK5 p35 inh: blocks human CDK5/p35 kinase activity. Recombinant CDK5/p35, ADP-Glo luminescence, 60 min. Q00535+Q15078. inhibition, % at 10 µM. 0.01% of 330,000 active;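 active means highest replicate inhibition of at least 50% and at least 75% of replicates reaching 50%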;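 further: plate controls were DMSO neutral control for no effect and GW8510 at 10 µM for full effect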
SIRT5 block: sirtuin-5 (human) deacylase inhibition | inhibition, % at 15 µM | AID 652115 | 1.1% of 330,000 active | Purified SirT5, succinyl-peptide AMC, trypsin-coupled fluorescence | Q9NXA8; in the data active means inhibition above about 15%
FGF22 binding: FGF22 (human) thermal shift binding; Q9HCT0; recombinant FGF22 thermal shift, SYPRO orange fluorescence; percent of sucrose octasulfate shift, DMSO zero; activity (Tm shift, normalised), % at 9.99 µM; 1.5% of 340,000 active; AID 651658;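 active means mean Tm shift, scaled 0 neutral to 100 positive control, at about 1.3% or above, every replicate too, limit read from the data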
Target sequence (Q9HCT0 whole entry, looked up): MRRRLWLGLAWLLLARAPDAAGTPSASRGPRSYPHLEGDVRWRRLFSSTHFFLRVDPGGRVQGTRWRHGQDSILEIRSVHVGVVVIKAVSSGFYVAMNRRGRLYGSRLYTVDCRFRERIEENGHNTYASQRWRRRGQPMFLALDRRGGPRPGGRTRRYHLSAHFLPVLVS
PvdQ inh: blocks Pseudomonas aeruginosa PvdQ acylase activity | AID 488965 | purified PvdQ acylase, fluorescence plate reader | 0.063% of 340,000 active | inhibition, % at 10 µM; in the data active means inhibition above about 30%, passing the limit was not always enough;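 further: 0% = vehicle neutral wells and 100% = reference inhibitor wells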
Numbers without * were called inactive; · = no result given.

SMILES	PglD DTNB	dFosB activator	CDK5 p35 inh	SIRT5 block	FGF22 binding	PvdQ inh
CCOC(=O)c1ccc(Oc2cn[nH]c2-c2ccc(O)cc2O)cc1	-1	-7	-1	3	·	-25
O=C(NNC(=O)c1ccccc1C(=O)O)c1ccc(-c2ccccc2)cc1	·	·	·	-1	43*	·
COc1ccc(S(=O)(=O)Nc2ccc3c(c2)C(=O)N([C@@H](C)CO)C[C@@H](C)[C@@H](CN(C)CC2CCCCC2)OCCCC[C@@H](C)O3)cc1	4	·	·	·	0	·
C/C(=N/NC(=O)c1sc(NS(=O)(=O)c2ccc(C)cc2)nc1C)c1sc(N)nc1C	·	5	-1	9	43*	2
Cc1ccc(-c2csc(NCCn3c(-c4ccncc4)nc4cc(C(F)(F)F)ccc43)n2)cc1	2	-4	-2	17*	0	2
CCOC(=O)NNS(=O)(=O)c1cc(Br)ccc1Br	0	0	0	1	43*	-11
O=C(c1cc2cc(Cl)ccc2[nH]1)N1CCN(c2ccc(F)cc2)CC1	-1	-3	0	1	0	7
C=CCN(c1ccccc1)S(=O)(=O)c1cccc(C(=O)Nc2ccncc2)c1	5	-9	1	19*	0	-13
C[C@@H]1CN([C@@H](C)CO)C(=O)c2cccc(NC(=O)C3CCOCC3)c2O[C@@H]1CN(C)S(=O)(=O)c1cn(C)cn1	-1	·	·	0	0	·
CCC(CO)NC(=O)c1ccccc1C(F)(F)F (stereo not drawn)	·	-5	1	23*	0	-9
C[C@H]1CN([C@@H](C)CO)C(=O)c2ccccc2-c2ccccc2CO[C@@H]1CN(C)Cc1ccc(C(F)(F)F)cc1	·	·	·	16*	0	·
COc1cc2c(oc(=O)c3cc(C)cc(OC)c32)c2c(C3OC(C)C(O)C(C)(O)C3O)ccc(O)c12 (stereo not drawn)	·	-19	1	19*	-1	0
Nc1nc(NCCCN2CCOCC2)nc(Nc2ccccc2F)c1[N+](=O)[O-]	·	25*	1	2	0	-6
CCNC(=O)COC(=O)/C=C/c1cccc([N+](=O)[O-])c1	·	1	-8	1	43*	-8
CNC[C@H]1Oc2ccc(NC(=O)Nc3ccc(F)cc3)cc2CC(=O)N([C@H](C)CO)C[C@@H]1C	-1	·	·	36*	0	·
COc1ccc2c3c(n(C)c2c1)[C@H](CO)N(C(=O)c1cnccn1)CC31CN(C)C1	·	·	·	-7	0	·
Cc1csc(NC(=O)CSc2nc3[nH]c(=O)cc(O)c3s2)n1	0	-2	4	-1	0	-6
CC(C)(C)NC(=O)NC(=O)CN1CCN(C(c2ccccc2)c2ccccc2)CC1	·	-2	1	3	43*	-9
CN1C(=O)c2cc(NC(=O)c3cscn3)ccc2OC[C@H]2O[C@H](CC(=O)NCC3CC3)CC[C@@H]21	3	·	·	·	0	·
CO[C@H]1CN(C)C(=O)c2ccc(NC(=O)c3ccc(F)cc3)cc2OC[C@@H](C)N(C)C[C@@H]1C	-1	·	·	1	·	·
CC(C)(C)c1nnc2sc(SCC(=O)N3CCc4ccccc43)nn2c1=O	-5	-5	-1	1	43*	29
N=c1n(CCN2CCCCC2)c2ccccc2n1CC(=O)c1cccc([N+](=O)[O-])c1	1	21*	1	0	0	-22
CC(C)(C)c1ccc(C(=O)NC(=S)NCc2ccco2)cc1	3	-2	-3	-1	0	-14
COC(=O)[C@H](Cc1ccccc1)NC(=O)NCc1ccc(C)cc1	-1	·	·	0	0	·
COc1cc(CC(NC(C)=O)C(=O)NC2CCN(C(=O)c3cc(OC)c(OC)c(OC)c3)CC2)cc(OC)c1 (stereo not drawn)	-3	5	1	-7	43*	4
SMILES	PglD DTNB	dFosB activator	CDK5 p35 inh	SIRT5 block	FGF22 binding	PvdQ inh
COc1ccccc1/C=N/NC(=O)COCC(=O)N/N=C/c1ccccc1OC	3	-4	-3	19*	0	9
O=C(COc1ccc(S(=O)(=O)N2CCOCC2)cc1)NCCc1ccc(Cl)cc1	5	·	·	·	43*	·
Cc1ccc(S(=O)(=O)Nc2ccc3c(c2)C(=O)N([C@@H](C)CO)C[C@H](C)[C@@H](CN(C)S(=O)(=O)c2ccccc2)OCCCC[C@H](C)O3)cc1	-3	·	·	12	·	·
CCc1nc2ccccc2c(C(=O)OCC(=O)Nc2cccc(S(=O)(=O)NC3=NCCCCC3)c2)c1C	-3	-26	1	1	0	-15
Cc1cccn2cc(-c3cc4ccccc4oc3=O)nc12	2	0	1	-2	43*	-6
CNC[C@H]1Oc2cc(C#CCN(C)C)ccc2S(=O)(=O)N([C@@H](C)CO)C[C@H]1C	4	·	·	-6	0	·
CC(=O)N(C)C[C@H]1Oc2ncc(-c3ccc(C)cc3)cc2C(=O)N([C@@H](C)CO)C[C@H]1C	-4	·	·	0	0	·
Cc1noc(C)c1S(=O)(=O)Nc1ccc2c(c1)CC(=O)N([C@H](C)CO)C[C@H](C)[C@H](CN(C)C)O2	5	·	·	-4	0	·
Cc1sc2nc(CN3CCCC3)nc(N3CCN(C(=O)c4ccco4)CC3)c2c1C	·	-3	0	-12	44*	0
Cc1ccc(/C=N/NC(=O)CNC(=O)c2cccc([N+](=O)[O-])c2C)o1	·	-4	2	-6	43*	-6
Cc1ccc(NC(=O)c2ccncc2)cc1S(=O)(=O)N(C)C	1	2	0	2	0	-2
O=C(OCC(=O)c1c[nH]c2ccccc12)c1ccco1	-3	-6	2	·	·	12
COc1ccc(/C=N/NC(=O)COc2cccc3cccnc23)cc1OC	·	31*	0	-4	0	-2
O=C(NC1CCCC1)N1CC(=O)N2[C@@H](CO)[C@H](c3ccc(/C=C/c4ccccc4)cc3)[C@@H]2C1	·	·	·	3	·	·
COc1ccccc1N1CCN(CC(=O)Nc2c(C)n(C)n(-c3ccccc3)c2=O)CC1	-8	0	1	29*	0	-7
COc1ccc(C=NNC(=O)c2ccccc2NS(=O)(=O)c2cccs2)cc1O	1	-8	3	-1	0	-9
